Consider 55 compounds from PMC4336329 (PLoS ONE, 2015).

Out of some 310,000 compounds screened, about 14,000 (4.5%) showed an effect of 50% or more. The effect is printed as a negative number. Only a selection was taken, and strong results are over-represented in it overall.
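Also: peak tail current of the secondary pulse compared with the same well before compound.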

In this test the target is human ether-à-go-go-related gene (hERG) potassium channel (human, UniProt Q12809). The experiment in a line: primary screen, population patch clamp on CHO cells stably expressing hERG; higher = less effect of the substance.
Chain of human ether-à-go-go-related gene (hERG) potassium channel (Q12809 whole entry, looked up): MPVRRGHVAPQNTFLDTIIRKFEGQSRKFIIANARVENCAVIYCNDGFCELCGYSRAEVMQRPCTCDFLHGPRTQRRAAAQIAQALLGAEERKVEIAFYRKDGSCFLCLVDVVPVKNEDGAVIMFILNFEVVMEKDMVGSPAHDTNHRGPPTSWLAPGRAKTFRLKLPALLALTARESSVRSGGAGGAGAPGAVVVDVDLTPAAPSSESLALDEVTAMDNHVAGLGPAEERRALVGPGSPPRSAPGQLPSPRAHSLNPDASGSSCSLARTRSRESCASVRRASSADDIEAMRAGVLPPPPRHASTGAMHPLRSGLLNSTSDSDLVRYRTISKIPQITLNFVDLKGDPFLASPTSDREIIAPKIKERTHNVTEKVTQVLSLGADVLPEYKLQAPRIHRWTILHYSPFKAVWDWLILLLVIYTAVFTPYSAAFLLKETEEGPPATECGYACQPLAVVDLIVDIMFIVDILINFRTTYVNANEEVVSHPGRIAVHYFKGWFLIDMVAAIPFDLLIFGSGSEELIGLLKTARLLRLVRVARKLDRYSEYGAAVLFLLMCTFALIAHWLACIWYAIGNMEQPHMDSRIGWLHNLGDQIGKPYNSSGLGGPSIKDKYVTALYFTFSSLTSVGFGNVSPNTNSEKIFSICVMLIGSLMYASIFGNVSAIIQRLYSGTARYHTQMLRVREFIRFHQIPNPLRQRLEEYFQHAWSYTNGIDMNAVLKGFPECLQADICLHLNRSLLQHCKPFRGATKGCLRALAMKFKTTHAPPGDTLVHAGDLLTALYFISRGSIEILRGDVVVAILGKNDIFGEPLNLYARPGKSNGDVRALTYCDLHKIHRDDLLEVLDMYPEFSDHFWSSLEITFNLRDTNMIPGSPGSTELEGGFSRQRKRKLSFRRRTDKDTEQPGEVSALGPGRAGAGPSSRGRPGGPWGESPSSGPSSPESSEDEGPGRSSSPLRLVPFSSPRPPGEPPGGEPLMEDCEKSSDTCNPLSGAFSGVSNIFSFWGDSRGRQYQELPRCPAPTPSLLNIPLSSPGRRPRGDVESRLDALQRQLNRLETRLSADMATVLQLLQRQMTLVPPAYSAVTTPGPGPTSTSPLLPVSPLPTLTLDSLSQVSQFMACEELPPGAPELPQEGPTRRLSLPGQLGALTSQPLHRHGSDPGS
For `CC1CC1C(=O)OCC(=O)NNC(=O)c1ccc([N+](=O)[O-])cc1` (stereo not shown), the “hERG current change (%, negative = inhibition) at 10uM” value is -2.32%. As to `CN(CC#CCC(c1ccccc1)c1ccccc1)C(C)(C)C.Cl`, the “hERG current change (%, negative = inhibition) at 10uM” value is -83.3%. As to `CN(Cc1ccc(OC(F)F)cc1)C(=O)c1ccc2c(=O)n3c(nc2c1)CCC3`, the “hERG current change (%, negative = inhibition) at 10uM” value is on record as -33.3%. As for `Cc1ccc(C)c(N2CCN(S(=O)(=O)c3ccc4c(c3)CC(=O)N4C)CC2)c1`, the “hERG current change (%, negative = inhibition) at 10uM” value was found to be -19.4%.

For `O=C(COc1ccc(S(=O)(=O)N2CCCC2)cc1Cl)N1CCN(c2ccccc2)CC1`, the “hERG current change (%, negative = inhibition) at 10uM” value worked out at -15.5%. On to `Cn1c(=O)cc(OCCCC(=O)N2CCN(c3ccccc3)CC2)c2ccccc21`, for which the “hERG current change (%, negative = inhibition) at 10uM” value was -47.3%. For `Cc1c(N2C(=O)c3ccc(F)cc3C2=O)c(=O)n(-c2ccccc2)n1C` the value was 13.6%. For `O=C(CCCN1C(=O)/C(=C/c2ccccc2Cl)SC1=S)NNC(=O)c1ccncc1` the value was 2.34%; for `COc1ccccc1N1CCN(C(=O)c2nn(C)c3c2CS(=O)(=O)c2ccccc2-3)CC1`, 2.07%; for `COc1ccc(O)c(/C=N/NC(=O)c2ccc(OCc3cccc(Br)c3)cc2)c1`, 9.95%. For `O=C(Cn1cnc2c(nc3n2CCCCC3)c1=O)Nc1cccc(C(F)(F)F)c1` the value was -52.3%; for `COc1ccccc1CNC(=O)C(NC(=O)C1CCCCC1)C(C)C` (stereo not shown), 1.84%.

In the case of `O=C(O)Cc1sc(Nc2ccccc2)nc1-c1ccc(Cl)cc1`, the “hERG current change (%, negative = inhibition) at 10uM” value is on record as 14.6%. Turning to `Cc1ccsc1C(=O)C1CCCN(Cc2cn(C)nc2C)C1` (stereo not shown), the “hERG current change (%, negative = inhibition) at 10uM” value is recorded as -40.9%. In the case of `COc1ccc(NC(=S)N(CCCN2CCC(C)CC2)Cc2cccs2)cc1`, the “hERG current change (%, negative = inhibition) at 10uM” value is recorded as -68.2%. For `COc1ccc(C(=O)C2CCCN(Cc3ccon3)C2)c(OC)c1` (stereo not shown) the value was -53.9%; for `Cc1ccc(S(=O)(=O)N(C(=O)c2ccncc2)c2ccc(OC(=O)c3ccncc3)cc2)c(C)c1`, -0.914%; for `CC(C)(C)N/N=C/c1cc(Cl)cc([N+](=O)[O-])c1O.Cl`, -10.9%. Regarding `CC(=O)c1ccc(-n2nnnc2SCC(=O)Nc2cccc(NC(=O)c3ccco3)c2)cc1`, the “hERG current change (%, negative = inhibition) at 10uM” value was determined as 6.89%. `COCCCNCC(=O)Nc1ccc(OC(F)(F)F)cc1.Cl`: the “hERG current change (%, negative = inhibition) at 10uM” value is given as -30%. In the case of `COc1ccc(C(=O)C2CCCN(Cc3cc(C)c(O)c(C)c3)C2)c(OC)c1` (stereo not shown) it was -61%; in that of `OCCNc1nc(Nc2ccc(Cl)cc2)nc(N2CCCC2)n1`, -15.1%. For `O=C(Nc1ccccc1C(=O)NCCCN1CCOCC1)c1ccc(Cl)cc1` the value was -15.5%; for `COc1ccc(S(=O)(=O)n2ccc(-c3ccc(OCCN(C)c4ccccn4)cc3)n2)cc1`, 11.4%. For `CCOc1ccc(N2C(=O)/C(=C/c3ccco3)N(C)C2=S)cc1` the value was -4.46%. As for `CCn1c(SCC(=O)Nc2ccc(NC(=O)c3ccco3)c(OC)c2)nc2ccccc2c1=O`, the “hERG current change (%, negative = inhibition) at 10uM” value is reported as -20%. As to `C=CCn1c(COc2ccccc2)nnc1SCc1ccc(C#N)cc1`, the “hERG current change (%, negative = inhibition) at 10uM” value is -68.2%.

For the compound `COc1cccc2cc(C(=O)NCc3ccco3)c(=O)oc12`, the “hERG current change (%, negative = inhibition) at 10uM” value is on record as 2.32%. For `CCCCN(CCCC)CCNC(=O)c1cn(C)c2ccc(S(=O)(=O)N(C)C3CCCCC3)cc2c1=O` the value was -76.7%; for `O=C(CN(C1CCCCC1)S(=O)(=O)c1ccccc1)NCc1cccnc1`, -30%. In the case of `COc1ccc(-c2cc(C(=O)Nc3cccnc3Cl)no2)cc1OC` it was 16.6%; in that of `CC1CC(C)CN(CC(O)COC2CC(C)CC(C)(C)C2)C1.Cl` (stereo not shown), -32.3%. For the compound `Cn1nc(C(=O)N2CCCCC2)c2c1-c1ccccc1S(=O)(=O)C2`, the “hERG current change (%, negative = inhibition) at 10uM” value is reported as 14.7%. Turning to `O=C(NNc1cccc([N+](=O)[O-])c1)/C(=C\c1cccnc1)NC(=O)c1ccccc1`, the “hERG current change (%, negative = inhibition) at 10uM” value was determined as -30.6%. In the case of `CCOC(=O)C1CCN(C2=NC(=O)/C(=C/c3ccc(O)cc3)S2)CC1` it was -67.1%; in that of `O=C1CN(C(=O)COc2ccc(F)cc2Cl)c2ccccc2N1`, -19.5%; in that of `CCOC(=O)N1CCN(C(=O)CSCC(=O)Nc2nc(-c3cccs3)cs2)CC1`, -31.4%. Take `O=c1c2ccccc2nc(-c2ccccc2)n1CCCn1ccnc1`: the “hERG current change (%, negative = inhibition) at 10uM” value is -31.9%. In the case of `CCn1c(-c2cc(-c3cc(OC)ccc3OC)nc3ccccc23)n[nH]c1=S` it was -10.3%. In the case of `COc1cc2c(cc1OC)C(c1cccs1)N(C(=O)C(C)C)CC2` (stereo not shown) it was -19.2%. As for `COc1ccc2nc(C)cc(NCc3cccc(C(F)(F)F)c3)c2c1`, the “hERG current change (%, negative = inhibition) at 10uM” value was -31.7%. As to `Cn1ccnc1SCC(=O)n1c2c(c3ccccc31)CCCC2`, the “hERG current change (%, negative = inhibition) at 10uM” value is given as -4.61%. In the case of `CC(C)N1CCc2c(sc(NC(=O)CCc3ccccc3)c2C(N)=O)C1.Cl` it was -57.2%; in that of `COc1cc(C(=O)OCC(=O)NCc2ccc(F)cc2)ccc1OCC(C)C`, 21.1%. For `CNC(=O)/C(C#N)=C/c1ccc(-c2ccccc2[N+](=O)[O-])o1` the value was 8.72%; for `O=C(c1ccco1)N1CCN(Cc2cc(=O)c(OCc3ccccc3Cl)co2)CC1`, -56.2%; for `Cc1ccc(Cc2nnc3n(-c4cccc(C)c4)nc(C(=O)c4ccccc4)n3c2=O)cc1`, -3.85%. Consider `CCCOc1ccc(-c2nc(N3CCN(C)CC3)c3ccccc3n2)cc1`, for which the “hERG current change (%, negative = inhibition) at 10uM” value amounted to -21.6%.

As to `Cl.NCCC(=O)N1c2ccccc2Sc2ccc(Cl)cc21`, the “hERG current change (%, negative = inhibition) at 10uM” value was -10.8%. For `Br.C=CCN1C2=NCCCN2c2ccccc21` the value was -13.9%; for `Oc1ccccc1/C=N/Nc1nccnc1Cl`, -0.0796%; for `COC(=O)c1cccc(NC(=O)c2ccc3c(c2)C(=O)N(CC2CCCO2)C3=O)c1` (stereo not shown), -24.3%. In the case of `OCC1(Cc2ccccc2)CCCN(Cc2cnn(-c3ccccc3)c2)C1` (stereo not shown) it was -59.4%. On to `Cc1ccc(NC(=O)Cn2c(=O)cnc3ccccc32)cc1S(=O)(=O)N1CCOCC1`, for which the “hERG current change (%, negative = inhibition) at 10uM” value was determined as -30.4%. For `CC(=O)Nc1ccc(NC(=O)C2CCCN2C(=O)NC2CCCCC2)cc1` (stereo not shown) the value was 12.5%.
